# From PubChem
# Only a selection was taken, and hits are over-represented in it overall.
# KDM5B inhibitor = KDM5B demethylase inhibition; KDM5B demethylase, FDH-coupled NADH fluorescence (FDH is formaldehyde dehydrogenase); Potency, µM (doses to about 57.7 µM), hits mostly inhibitors; 220,000 compounds, 2.6% hits; active = well fitted inhibition curve with a large enough effect; note: nearly all actives have a fitted effect of over 70% in size
# Target sequence (Q9UGL1 whole entry, looked up): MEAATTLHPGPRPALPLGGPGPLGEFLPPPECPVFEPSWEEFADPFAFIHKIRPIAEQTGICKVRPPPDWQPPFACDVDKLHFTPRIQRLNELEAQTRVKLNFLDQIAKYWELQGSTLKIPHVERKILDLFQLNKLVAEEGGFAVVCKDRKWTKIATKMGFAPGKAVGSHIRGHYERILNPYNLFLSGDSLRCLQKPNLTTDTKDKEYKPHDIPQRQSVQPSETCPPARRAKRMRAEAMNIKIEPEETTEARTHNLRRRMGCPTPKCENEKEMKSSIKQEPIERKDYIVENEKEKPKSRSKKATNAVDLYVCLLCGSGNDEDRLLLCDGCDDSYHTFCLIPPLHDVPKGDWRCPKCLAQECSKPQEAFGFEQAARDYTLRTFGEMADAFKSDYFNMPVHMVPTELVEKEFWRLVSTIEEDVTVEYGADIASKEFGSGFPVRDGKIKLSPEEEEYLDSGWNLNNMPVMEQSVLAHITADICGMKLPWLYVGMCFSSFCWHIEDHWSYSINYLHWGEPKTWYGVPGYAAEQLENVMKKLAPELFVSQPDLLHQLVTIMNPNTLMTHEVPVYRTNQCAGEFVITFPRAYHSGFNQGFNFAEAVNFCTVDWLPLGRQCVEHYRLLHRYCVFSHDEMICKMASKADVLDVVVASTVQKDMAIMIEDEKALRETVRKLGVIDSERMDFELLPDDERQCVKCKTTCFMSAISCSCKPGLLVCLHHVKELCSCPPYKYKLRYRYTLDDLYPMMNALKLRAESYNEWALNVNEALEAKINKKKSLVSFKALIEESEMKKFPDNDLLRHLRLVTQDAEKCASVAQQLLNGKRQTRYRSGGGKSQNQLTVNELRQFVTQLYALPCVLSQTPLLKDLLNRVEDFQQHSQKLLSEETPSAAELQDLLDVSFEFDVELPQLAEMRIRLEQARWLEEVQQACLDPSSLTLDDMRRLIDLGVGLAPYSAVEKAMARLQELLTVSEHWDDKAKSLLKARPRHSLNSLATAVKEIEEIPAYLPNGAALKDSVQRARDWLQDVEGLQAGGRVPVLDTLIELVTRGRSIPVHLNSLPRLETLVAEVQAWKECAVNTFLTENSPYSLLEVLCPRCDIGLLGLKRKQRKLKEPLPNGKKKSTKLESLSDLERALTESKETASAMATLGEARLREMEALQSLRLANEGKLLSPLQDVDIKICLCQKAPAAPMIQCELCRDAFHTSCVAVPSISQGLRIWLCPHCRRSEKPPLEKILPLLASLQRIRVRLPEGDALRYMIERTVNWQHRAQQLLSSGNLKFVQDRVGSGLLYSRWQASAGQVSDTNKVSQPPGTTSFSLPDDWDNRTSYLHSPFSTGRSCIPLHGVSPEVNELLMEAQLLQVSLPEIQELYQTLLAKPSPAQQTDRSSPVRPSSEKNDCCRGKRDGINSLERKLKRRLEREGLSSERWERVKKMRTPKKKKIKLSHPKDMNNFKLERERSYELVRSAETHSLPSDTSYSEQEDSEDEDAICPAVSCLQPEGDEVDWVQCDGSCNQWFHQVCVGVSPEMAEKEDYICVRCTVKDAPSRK
#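 Here, H3K4me3 peptide (12.5 µM in substrate mix) is demethylated by KDM5BΔAP, 200 nM final, after 10 min compound exposure. Formaldehyde product is coupled through FDH (0.25 U/mL in mix) to NADH fluorescence; 30-min ΔRFU feeds dose-response curves.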
# Numbers stand for hits; n = inactive.
SMILES,KDM5B inhibitor
CC(OC(=O)C1CC2CCCC(C1)C2=O)C(=O)c1ccc(Cl)cc1 (stereo not given),n
COc1ccc(C(=O)N2C[C@@H](C(N)=O)[C@H](C3CCN(C)CC3)C2)cc1,n
COc1ccc([C@@H](NC(=O)c2ccc3cccc(F)c3n2)C2CC(O)C2)cn1 (stereo not given in full),22µM
CCc1cccc(C)c1Nc1c(-c2cccs2)nc2ncccn12,n
Cc1ccc(C)c(C(=O)COC(=O)CCSc2ccc(Cl)cc2)c1,n
Cc1ccc(S(=O)(=O)c2nnn3c2nc(N2CCOCC2)c2ccccc23)cc1,79.4µM
c1ccc(-c2sc(-c3ccccc3)c(-c3ccccc3)c2-c2ccccc2)cc1,n
N#Cc1ccc(NS(N)(=O)=O)cc1,n
Cc1ccc(CNc2nc3nc(C)c(CCC(=O)Nc4cccc5ccccc45)c(=O)n3[nH]2)cc1,n
Cc1noc(C)c1C(=O)N1CCCCC1c1nc(CCOCC2CCCC2)no1 (stereo not given),n
O=C(c1ccncc1)N(CCc1ccccc1)Cc1cccs1,n
Cc1ccsc1C(=O)N(Cc1ccccn1)C1CC1,n
Cn1c(=O)c(=O)n(C)c2cc(C(=O)NCc3ccccc3Cl)ccc21,n
CCC(=O)NCC(c1cccs1)N(C)C (stereo not given),n
COCCN1C(=O)CS(=O)C12CCN(C(=O)Nc1ccc(OC)cc1)CC2 (stereo not given),n
CSc1ccc(NC(=O)c2ccc3c(c2)CCC3)cc1,n
COC(=O)COc1ccc2oc(C)c(C(=O)OC)c2c1,n
Fc1ccccc1CCNc1ncnc2nc[nH]c12,n
CCOC(=O)C1=CN(CC(=O)Nc2cccc(Cl)c2C)S(=O)(=O)N=C1C,n
O=C([C@@H]1C[C@H](Oc2cccnc2)CN1C(=O)NCCc1ccccc1)N1CCOCC1,n
O=C(NC(c1ccccc1)c1ccccn1)c1cccc[n+]1[O-] (stereo not given),n
Cc1cccc(-c2noc([C@@H]3C[C@@H](O)CN3Cc3cccc(C#N)c3)n2)c1,n
Cc1noc(C)c1-c1cc2c(cc(-c3ccccc3)n2C)c(N2CCOCC2)n1,22.4µM
O=C(c1cc(C2CC2)nc2onc(C3CCNCC3)c12)N1CCCCC1,n
Cc1cnc(CC2CCNC2)n1CC1CC1 (stereo not given),n
SMILES,KDM5B inhibitor
c1cncc(-c2cc(-c3ccc4cn[nH]c4c3)cn3cncc23)c1,35.5µM
Cc1cc(C)c(NC(=O)CSc2ncc(-c3ccc(F)cc3)o2)c(C)c1,n
Cc1cc(S(=O)(=O)Nc2c(NC3CCCC3)c3ccccc3oc2=O)ccc1F,n
CN(Cc1ccccc1)Cc1cn([C@H]2CO[C@H]3[C@@H]2OC[C@@H]3NCc2ccco2)nn1,n
COc1ccc(CN2CCC[C@H]2c2nc(-c3ccnc(N4CCOCC4)c3)no2)cc1,32µM
CCCN(C)c1ccc(/C=N/NC(=S)Nc2cccc(CC)c2)cc1,n
Cc1cccc(CN2CCN(Cc3nc(-c4cccs4)oc3C)CC2CCO)n1 (stereo not given),25.1µM
CN(C)CCN(C)C[C@@H]1CN(C(=O)c2ccc(=O)n(C)c2)C[C@@H]1CO,n
NC(=O)C1CCCN(C(=O)CCc2ncc(-c3ccc(F)cc3)o2)C1 (stereo not given),n
Cc1cc(SC(C)C(=O)c2ccc(Cl)cc2)nc2ccccc12 (stereo not given),n
Cn1cc(-c2cc(=O)c3ccnc(NC4CCOCC4)c3o2)cn1,n
Nc1ccc(Sc2ccc(Cl)cc2)cc1,n
N#CCCn1cc(C(=O)Nc2ccc(Cl)cc2)c(-c2cccs2)n1,n
COc1ccc(-n2nnc3c(N4CCN(C(=O)Cc5cccs5)CC4)ncnc32)cc1,n
C#CCNC(=O)[C@H]1C[C@@H](O)[C@H](O)[C@@H]2N=C(Nc3cccc4ccccc34)S[C@@H]21,8.91µM
CC(=O)N[C@H]1C[C@@H](c2nc(-c3ccccc3)no2)N(C)C1,n
COc1ccc(NC(=O)COc2nc(CC(C)C)c3c(c2C#N)CCC3)c(OC)c1,n
Cc1ccc(-c2nc3ccc(C)cc3nc2-c2ccc(C)cc2)cc1,n
CN(C)c1nc(-c2ccncc2)nc2c1CCN(C(=O)c1ccc(=O)[nH]c1)C2,n
COc1ccc(-c2cc(-c3cccnc3)cn3cncc23)cc1,39.8µM
COc1cccc(NC(=O)C(=O)NCCc2sc(-c3ccc(Cl)cc3)nc2C)c1,n
O=[N+]([O-])c1cc(S(=O)(=O)Nc2ccc(Cl)cc2)ccc1N/N=C/c1ccccc1F,n
O=C(Nc1ccccc1OC(F)F)C1=NN(C2CCS(=O)(=O)C2)C(=O)CC1 (stereo not given),n
Cc1ccc(C(=O)NCc2nnc3cc(-c4nc(C5CC5)no4)ccn23)cc1C,28.2µM
O=C(O)[C@@H]1CN(C(=O)CCc2ccc(=O)[nH]n2)C[C@H]1C1CC1,n
CCCN(C)C(=O)c1cn2ccnc(-c3ccc(C)cc3)c2n1,n
CCNC(=O)NCC1Cn2cccc2CN1C (stereo not given),22.4µM
Cc1ccc(-n2nc(C)c3c(C(=O)NC4CCN(Cc5ccccc5)CC4)cc(C)nc32)cc1,n
CC(C)S(=O)(=O)CCNc1nccc(-c2cccnc2)n1,31.6µM
O=C(NC1CCCC1)c1cc(C2CC2)nc2onc(C3CCNCC3)c12,79µM
